Giardia killer = Giardia lamblia killing. activity change, % at 7.66 µM, hits read low. hit rate 0.15% among 340,000. AID 540267. Giardia lamblia trophozoite viability; in the data active = activity change below about -80%; inconclusive = between about -30% and that limit;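 note: parasites exposed to compound for two days anaerobically before the ATP read; % is set by controls: 0 for no effect and ±100 for the full control effect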
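Trophozoites 100 cells/well + cpd; 48 hrs, 37 deg C, anaerobic. ATPLite 1-Step added, 15-30 min RT, luminescence read (ATP-based viability).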
S-ASM inh = human S-ASM enzyme inhibition; P17405; placental ASM, HMU-PC fluorogenic substrate, 60 min; Potency, µM (titrated, usually from 57.5 µM), without a hit: top-dose activity change, negative = inhibition, actives largely listed as inhibitors; hit rate 0.006% among 340,000; AID 504937; note: potency is the fitted concentration of half-maximal effect
Target sequence (P17405 47-631 limits assumed): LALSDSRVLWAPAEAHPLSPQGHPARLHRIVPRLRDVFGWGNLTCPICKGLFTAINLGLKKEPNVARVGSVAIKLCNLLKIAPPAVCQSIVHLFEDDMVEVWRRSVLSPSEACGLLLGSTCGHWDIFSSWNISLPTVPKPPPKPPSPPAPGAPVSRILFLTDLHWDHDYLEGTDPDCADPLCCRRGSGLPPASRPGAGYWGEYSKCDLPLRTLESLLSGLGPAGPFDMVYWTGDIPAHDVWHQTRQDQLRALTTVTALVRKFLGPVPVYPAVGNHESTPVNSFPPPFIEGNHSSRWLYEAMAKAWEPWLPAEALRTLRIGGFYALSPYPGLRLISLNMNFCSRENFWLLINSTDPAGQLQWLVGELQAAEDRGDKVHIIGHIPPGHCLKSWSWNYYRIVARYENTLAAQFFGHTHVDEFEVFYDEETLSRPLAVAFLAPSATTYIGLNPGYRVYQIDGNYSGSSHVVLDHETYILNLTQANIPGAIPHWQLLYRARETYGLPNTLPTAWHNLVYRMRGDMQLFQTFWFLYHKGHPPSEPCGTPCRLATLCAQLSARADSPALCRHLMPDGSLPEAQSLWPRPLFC
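Steps: dispense placental human ASM, pin compound, wait 10 min at room temperature, add HMU-PC0 substrate at 9 uM final, incubate 60 min at 37 °C, add stop solution raising pH to 10, read fluorescence.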
KB-V1 cytotox = KB-V1 MDR subline cytotoxicity. AID 1347076. Potency, µM (series often up to 46.1 µM), actives largely listed as cytotoxic. KB-V1 MDR cells viability, CellTiter-Glo, 72 h. hit rate 3.4% among 400,000; note: potency is the fitted concentration of half-maximal effect; % is set by controls: 0 for no effect and ±100 for the full control effect; nearly all actives have a fitted effect of over 60% in size
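Following 72 h at 37 degrees C with compound, KB-V1 cell viability was read by CellTiter-Glo luminescence, medium being phenol-red-free DMEM plus 10% FBS; concentration-response parameters came from normalized, curve-fitted qHTS data.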
KB-3-1 tox = kills parental KB-3-1 adenocarcinoma cells | KB-3-1 viability, CellTiter-Glo ATP luminescence, 72 h | hit rate 1.4% among 400,000 | Potency, µM (series often up to 46.1 µM), hits mostly cytotoxic | AID 1347075; note: potency is the fitted concentration of half-maximal effect; % is set by controls: 0 for no effect and ±100 for the full control effect; nearly all actives have a fitted effect of over 60% in size
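Luminescent ATP read-out (CellTiter-Glo) measures survival of drug-naive KB-3-1 cells after 72 h compound exposure at 37 °C. Titration series was screened from lowest to highest concentration, with DMSO vehicle plates as background controls.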
SW480 rerep = DNA re-replication induction in SW480 cells; hit rate 1.8% among 340,000; Potency, µM (top dose mostly 46.1 µM), inactives show at the top dose re-replication activation, most hits filed as activators; AID 624297; SW480 DNA re-replication, Hoechst DNA content imaging, 48 h; note: potency is the fitted concentration of half-maximal effect; % of control where 0% means no effect; nearly all actives have a fitted effect of over 55% in size
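Cells (250 per well) received 23 nL compound or DMSO by pin tool and were kept 48 hr at 37 C, 5% CO2. Nuclei were then stained with Hoechst for 40 min and scanned for DNA content.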
MCF10A rereplic = induces DNA re-replication in MCF 10a normal breast cells; Potency, µM (doses to about 46.1 µM), without a hit: top-dose activity, positive = re-replication, usual class: activators; hit rate 2.9% among 350,000; MCF 10A DNA re-replication, Hoechst nuclear intensity, 48 h; note: potency is the fitted concentration of half-maximal effect; % of control where 0% means no effect; nearly all actives have a fitted effect of over 50% in size
Starred values were filed as active, the others as inactive; i = inactive; ? = inconclusive; / = not tested or not shown; [ ] = remark or other dose. This is a sample that favours compounds with a hit; in the whole collection about 6.9% have one here. Unless noted, calls come from the whole dose curve; as a rule, active = well fitted curve in the direction sought with a large enough effect; inconclusive = small, poorly fitted or top-dose-only effect, or another doubt; inactive = no such curve, though single readings can be large; an effect the other way counts as inactive or inconclusive.

SMILES	Giardia killer	S-ASM inh	KB-V1 cytotox	KB-3-1 tox	SW480 rerep	MCF10A rereplic
CCN(CC)c1ccc(N=Cc2ccc(N(CC)CC)cc2O)cc1	-6.6	-1.6%	i	?	?	-11.4%
Nc1nnc(CC(c2ccccc2)c2ccccc2)s1	-1.5	2.9%	23.1µM*	i	-1.5%	16.7%
CCN1/C(=C/c2ccc3cc(C)ccc3[n+]2CC)Sc2ccc3sccc3c21	-4.4	-6.5%	i	2.59µM*	26.2%	5.5%
C=CCOc1nc2c(c(=O)n(C)c(=O)n2C)n1Cc1ccccc1Cl	11.9	-2.1%	7.31µM*	?	-3.0%	?
Cc1cc(C)cc(NC(=O)c2cc(S(=O)(=O)N3CCCCCC3)cn2C)c1	/	/	i	i	/	/
Cc1ccc(N(CC(=O)NC2CCCCCC2)S(=O)(=O)c2c(C)nn(C)c2C)cc1	-9.0	1.6%	9.2µM*	i	-1.8%	24.6%
CCN(CC)S(=O)(=O)c1ccc(-c2cn3ccccc3n2)cc1	/	/	?	i	/	/
Cc1ccc(CCNC(=O)c2ccc3c(Cl)c4c(nc3c2)CCCC4)cc1	/	/	i	i	/	/
N#Cc1ccc(NC(=O)Nc2ccc(Cl)cc2)cc1	8.6	-5.7%	?	20.6µM*	1.5%	-1.8%
COc1ccccc1CNS(=O)(=O)c1ccc(-n2cnnn2)c(C)c1	-6.0	2.0%	i	i	-10.7%	-0.8%
Cc1oc(-c2ccc3c(c2)OCCO3)cc1C(=O)NCC(=O)O	3.4	-3.4%	i	i	16.4%	-3.8%
CC(=O)NS(=O)(=O)c1cccnc1Nc1cccc(Cl)c1C	11.2	-0.8%	i	i	0.517µM*	-2.0%
COc1ccc(CNC(=O)Cn2cnc3c(NCc4ccccc4)ncnc32)cc1	0.4	3.3%	i	10.3µM*	13µM*	?
COc1ccc2[nH]c(CCc3nc4c(OC)c(OC)ccc4[nH]3)nc2c1OC	/	/	i	i	/	/
C=CCOc1nc2c(c(=O)n(C)c(=O)n2C)n1Cc1ccc(Cl)cc1	-16.4	-3.8%	2.91µM*	?	-5.7%	-8.3%
COc1ccccc1-n1c(CCC(=O)O)ccc1-c1ccccc1	-4.7	9.5%	?	i	-9.9%	0.1%
Cn1nc(C(C)(C)C)cc1C(=O)NCc1ccc(N2CCCC2=O)cc1	6.1	4.0%	0.581µM*	0.651µM*	12.8%	0.9%
COc1cccc(/C=N/n2c(C)nc3ccccc32)c1OC	-11.8	-3.2%	11.6µM*	i	2.2%	11.2%
COc1ccc(C(=O)N2CCCC(CCC(=O)N3CCN(c4ccccn4)CC3)C2)cc1 (centres undefined)	-8.4	4.2%	13µM*	i	-25.6%	-8.9%
COc1cccc(C(=O)N=c2sc3cc(S(C)(=O)=O)ccc3n2C)c1	30.1	3.4%	i	i	6.51µM*	1.2%
Cc1cc(S(=O)(=O)N2CCCOC2CNC(=O)C(=O)NCc2ccco2)ccc1F (centres undefined)	-19.0	-0.4%	?	i	?	8.2µM*
C[n+]1ccc(C(=O)Nc2ccccc2Cl)cc1	-4.0	-0.1%	i	i	-7.8%	-3.2%
Cc1ccc(NC(=O)Cn2cc3c(n2)CCC(C)C3)cc1C (centres undefined)	/	/	i	i	/	/
CCOc1ccc(NS(=O)(=O)CC23CCC(CC2=O)C3(C)C)cc1 (centres undefined)	-4.7	2.5%	18.4µM*	i	-9.8%	13.4%
Cc1cccc(CSCc2ccc(C(=O)NCCc3ccccc3)o2)c1	/	/	i	i	/	/
SMILES	Giardia killer	S-ASM inh	KB-V1 cytotox	KB-3-1 tox	SW480 rerep	MCF10A rereplic
O=C(c1ccc2nc[nH]c2c1)N1CCN(c2cccc(C(F)(F)F)c2)CC1	-9.0	-1.1%	i	i	?	0.0%
O=C(NCc1cccs1)C1CC(c2ccc(Cl)c(Cl)c2)=NO1 (centres undefined)	-0.5	-4.3%	i	i	-3.6%	2.31µM*
Cc1cccc(C)c1OCC(O)CN1CCC(CN2C(=O)c3cccc4cccc(c34)C2=O)CC1 (centres undefined)	-10.4	-8.0%	?	20.6µM*	?	?
COc1ccc(OC)c(/C(O)=C/C(=O)C(=O)Nc2ccccc2OC)c1	1.3	-6.1%	9.2µM*	i	-15.4%	5.6%
Cc1ccc(NC(=O)CCC(=O)N2Cc3ccccc3Oc3ncccc32)cc1Cl	/	/	i	i	/	/
Cc1cc(-n2c(SCC(=O)NCCC3=CCCCC3)nc3n[nH]c(C)c3c2=N)ccc1Cl	-12.9	-2.5%	i	i	26.3%	20.6µM*
COc1ccccc1-c1nn2c(-c3ccco3)nnc2s1	1.4	-1.1%	10.3µM*	i	-8.5%	19.4%
O=C(NCCN1CCOCC1)NC1(C(F)(F)F)Oc2ccc(Cl)cc2O1 (centres undefined)	2.5	5.7%	?	4.61µM*	8.8%	19.8%
Cc1ccc(N(CC(=O)Nc2ccc(C)c(Cl)c2)S(=O)(=O)c2cccs2)cc1	/	/	i	i	/	/
CCCCCc1ccc(S(=O)(=O)NCCc2ccncc2)cc1	-4.3	2.3%	3.26µM*	?	-5.9%	15.8%
CCOc1cccc(C2C=C(c3ccc4c(c3)OCO4)NC(c3ccc(F)cc3)N2)c1O (centres undefined)	7.7	/	i	i	/	/
Cn1c(=O)oc2cc(S(=O)(=O)CCC(=O)N3CCN(c4ccccc4F)CC3)ccc21	34.2	-0.3%	?	i	-2.0%	-2.0%
Cc1ccc(-c2csc(N(C)C(=O)c3c(C)nn(-c4ccccc4)c3Cl)n2)cc1	-8.5	-6.7%	?	i	-4.8%	5.8µM*
Cc1ccc(CN(C)C(=O)c2cccc(S(=O)(=O)N3CCN(c4ccccc4)CC3)c2)cc1	3.2	-13.0%	18.4µM*	?	9.3%	-0.9%
Cc1cc(=O)n(Cc2ccc(Br)cc2F)c2c1c(C)nn2-c1ccccc1	/	/	i	i	/	/
Cn1cc(C(C[N+](=O)[O-])c2ccccc2)c2ccccc21 (centres undefined)	0.4	-3.2%	?	?	10.3µM*	13µM*
O=C(NC1CCCCCC1)C1CCC(CNS(=O)(=O)c2cccc3cccnc23)CC1 (centres undefined)	/	/	i	i	/	/
CSc1c2c([nH]c(=O)c1C#N)-c1ccccc1CC2	/	/	i	i	/	/
CC(=O)Nc1cc(Br)ccc1O	-19.2	1.6%	i	i	-10.6%	0.731µM*
CC(=O)c1ccc(Nc2nc3ccccc3nc2-n2nc(C)cc2C)cc1	/	/	i	i	/	/
